HCMV inh = qHTS Assay for inhibitors of the human cytomegalovirus (HCMV). HFF cells, HCMV-luciferase reporter, 72 h; hits give low values. 410,000 compounds, 4.5% hits. activity change, negative = inhibition, % at 57.5 µM. AID 1259415, 2018; in the data active = activity change below about -60%; inconclusive = no clear call, values can overlap the other calls; inactive = above about -39%
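Screen run at 2 compound doses on HFFs infected with reporter HCMV, MOI 1 PFU/cell. Luciferase activity from cell lysates at 72 h post infection gave inhibition relative to buffer-only and Salinomycin wells.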
Pf growth 48h = Primary qHTS for delayed death inhibitors of the malarial parasite plastid, 48 hour incubation | Potency, µM (series often up to 28.7 µM), inactives show at the highest dose activity change, negative = inhibition, usual class: inhibitors | P. falciparum luciferase growth in erythrocytes, 48 h | AID 504832, 2011 | 310,000 compounds, 5.9% hits; also: potency is read from the fitted curve at half-maximal effect
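Read-out is firefly luciferase luminescence from an integrated reporter in P. falciparum, so falling signal marks reduced parasite growth. Infected erythrocytes were at 2% hematocrit and 0.1% parasitemia (final) in Albumax-supplemented RPMI 1640.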
Sm TGR block = qHTS Assay for the Inhibitors of Schistosoma Mansoni Peroxiredoxins. purified TGR, DTNB reduction, TNB absorbance 405 nm. Potency, µM (doses to about 114 µM), for inactives: at the highest dose activity change, negative = inhibition, hits mostly inhibitors. Schistosoma mansoni thioredoxin glutathione reductase (TGR), Q962Y6. AID 485364, 2010. 360,000 compounds, 3% hits; also: potency is read from the fitted curve at half-maximal effect; nearly all actives have a fitted effect of over 60% in size
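Kinetic colorimetric format: TGR-catalysed, NADPH-driven DTNB reduction monitored via TNB absorbance. Enzyme dispensed at 20 nM; compound exposure 15 min at room temperature before reaction start.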
Pf growth 96h = Primary qHTS for delayed death inhibitors of the malarial parasite plastid, 96 hour incubation; P. falciparum luciferase reporter growth, 96 h; Potency, µM (highest dose often 28.7 µM), for the others: at the top dose activity change, negative = inhibition, hits mostly inhibitors; 320,000 compounds, 6.9% hits; AID 504834, 2011; also: potency is read from the fitted curve at half-maximal effect
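Two-generation exposure (96 h) targets delayed-death phenotype. Reporter parasites carrying integrated firefly luciferase, in red cells at 2% hematocrit and 0.05% parasitemia final, kept at 37 C, 5% CO2; luminescence loss indicates inhibition.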
Giardia FBPA inh-1 = qHTS Assay for Inhibitors of Fructose-1,6-bisphosphate Aldolase from Giardia Lamblia; A8B2U2; purified Giardia FBPA; Potency, µM (doses to about 59.6 µM), for the others: at the highest dose activity, negative = inhibition, actives largely listed as inhibitors; 290,000 compounds, 0.71% hits; also: potency is read from the fitted curve at half-maximal effect; nearly all actives have a fitted effect of over 55% in size
Target sequence (A8B2U2 whole entry, looked up): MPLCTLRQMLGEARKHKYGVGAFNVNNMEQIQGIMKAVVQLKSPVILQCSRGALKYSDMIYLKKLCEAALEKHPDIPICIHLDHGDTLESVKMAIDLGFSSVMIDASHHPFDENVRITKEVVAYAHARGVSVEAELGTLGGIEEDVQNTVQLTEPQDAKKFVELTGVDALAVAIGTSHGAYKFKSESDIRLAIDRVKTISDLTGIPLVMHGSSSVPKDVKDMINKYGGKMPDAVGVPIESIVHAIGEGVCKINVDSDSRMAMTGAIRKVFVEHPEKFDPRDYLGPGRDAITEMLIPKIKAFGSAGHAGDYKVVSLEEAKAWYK
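40 nM FBPA preincubated 10 min at RT with compound (up to 57.5 uM final), then substrate plus GAPDH/TPI/NAD/arsenate coupling and diaphorase/resazurin added. Fluorescence read after 20 min at RT, 525/598 nm.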
Giardia growth = qHTS Assay for Inhibitors of Fructose-1,6-bisphosphate Aldolase from Giardia Lamblia: Giardia lamblia growth inhibition; 1,500 compounds, 5% hits; AID 2785, 2010; shares compounds with Giardia FBPA inh-1; Giardia lamblia trophozoite growth inhibition; Potency, µM (highest dose often 57.5 µM), without a hit: at the highest dose activity change, negative = inhibition, most hits filed as inhibitors;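 also: potency is read from the fitted curve at half-maximal effect; trophozoites exposed to compound for 48 h at 37 °C; nearly all actives have a fitted effect of over 70% in size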
Mammal cell tox = qHTS Assay for Inhibitors of Fructose-1,6-bisphosphate Aldolase from Giardia Lamblia: Mammalian cellular toxicity; shares compounds with Giardia FBPA inh-1; mammalian cell viability counter-screen, qHTS; Potency, µM (doses to about 57.5 µM), without a hit: top-dose viability change, negative = toxicity, usual class: inhibitors; 1,500 compounds, 4% hits; AID 2786, 2010;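 also: Chinese hamster ovary cells used as mammalian cytotoxicity surrogate; viability measured as cellular ATP by luminescence; potency is read from the fitted curve at half-maximal effect; compound exposure lasted 48 h before reading; nearly all actives have a fitted effect of over 60% in size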
Giardia FBPA inh-2 = qHTS Assay for Inhibitors of Fructose-1,6-bisphosphate Aldolase from Giardia Lamblia: Primary screen confirmation | 1,500 compounds, 5% hits | purified Giardia aldolase enzyme activity, qHTS | shares compounds with Giardia FBPA inh-1 | Potency, µM (series often up to 57.5 µM), for the others: at the top dose activity change, negative = inhibition, most hits filed as inhibitors; also: potency is read from the fitted curve at half-maximal effect; nearly all actives have a fitted effect of over 45% in size
Rabbit FBPA inh = qHTS Assay for Inhibitors of Fructose-1,6-bisphosphate Aldolase from Giardia Lamblia: Rabbit FBPA Selectivity | AID 2794, 2010 | 1,500 compounds, 4% hits | shares compounds with Giardia FBPA inh-1 | Potency, µM (series often up to 57.5 µM), without a hit: at the top dose activity, negative = inhibition, usual class: inhibitors | Rabbit muscle FBPA enzyme inhibition, selectivity counter-screen; also: potency is read from the fitted curve at half-maximal effect; nearly all actives have a fitted effect of over 60% in size
Target sequence (P00883 whole entry, looked up): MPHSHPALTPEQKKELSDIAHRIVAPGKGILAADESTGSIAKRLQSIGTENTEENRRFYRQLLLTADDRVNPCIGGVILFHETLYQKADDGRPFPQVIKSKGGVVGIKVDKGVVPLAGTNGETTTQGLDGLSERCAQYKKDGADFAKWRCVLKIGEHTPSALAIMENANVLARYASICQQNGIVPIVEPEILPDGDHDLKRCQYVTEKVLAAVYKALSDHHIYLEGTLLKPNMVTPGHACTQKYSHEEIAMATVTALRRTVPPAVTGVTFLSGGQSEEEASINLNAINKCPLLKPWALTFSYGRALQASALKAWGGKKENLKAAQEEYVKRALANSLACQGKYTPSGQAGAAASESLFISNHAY
GAPDH counter = qHTS Assay for Inhibitors of Fructose-1,6-bisphosphate Aldolase from Giardia Lamblia: Coupling assay counterscreen confirmation; shares compounds with Giardia FBPA inh-1; GAPDH coupling enzyme counterscreen, biochemical, qHTS; Potency, µM (titrated, usually from 57.5 µM), inactives show at the highest dose activity change, negative = inhibition, usual class: inhibitors; 1,500 compounds, 6% hits; AID 2795, 2010; also: potency is read from the fitted curve at half-maximal effect; nearly all actives have a fitted effect of over 55% in size
Active calls of the source: *; ? = inconclusive; · = no result shown; ! = repeats disagree; [ ] = another dose, or the depositor's remark. An excerpt weighted towards active compounds, which were near 14% of everything screened. Unless noted, calls follow the shape of the dose curve; as a rule, active = well fitted curve in the direction sought with a large enough effect; inconclusive = small, poorly fitted or top-dose-only effect, or another doubt; inactive = no such curve, though single readings can be large; an effect the other way counts as inactive or inconclusive. % is scaled to controls: 0 for no effect and ±100 for the full control effect.

SMILES	HCMV inh	Pf growth 48h	Sm TGR block	Pf growth 96h	Giardia FBPA inh-1	Giardia growth	Mammal cell tox	Giardia FBPA inh-2	Rabbit FBPA inh	GAPDH counter
Cc1cc(C)c2oc(C(=O)Nc3ccc(S(=O)(=O)Nc4nccs4)cc3)cc(=O)c2c1	-37	?	2%	?	7%	·	·	·	·	·
Cc1ccc(C)c(NC(=O)CCN2CCCCC2)c1	7	-19%	5%	30%	12%	·	·	·	·	·
Cc1ccc(C2=CN(CCC(=O)O)C(=O)C2)cc1	26	·	·	·	·	·	·	·	·	·
COc1ccc(Br)cc1CN1CCN(Cc2c[nH]c3ccccc23)CC1	-100*	?	-11%	5%	14µM*	16µM*	-16%	2%	9%	5%
N#CCCN(Cc1cccnc1)C(=S)NC(=O)c1ccc(S(=O)(=O)N2CCCC2)cc1	?	5%	-1%	-11%	7.9µM*	10%	7%	-2%	5%	12%
COc1ccccc1N1CCN(CC(=O)Nc2nc(C)c(C(=O)N(C)C)s2)CC1	-6	-27%	3%	15µM*	11µM*	9%	4%	-3%	14%	-16%
CCN(CC)c1ccc(/C=C(\C#N)C(N)=O)cc1	16	98%	-8%[57.1 µM]	1%	1%	·	·	·	·	·
COc1ccc(C(=O)NC(=S)N2CCOCC2)cc1Br	29	?	-24%	?	16µM*	?	-2%	-2%	5%	7%
C=CCn1c(SCC(=O)NCc2ccc3c(c2)OCO3)nnc1-c1cccnc1	-25	19%	-1%	-13%	-2%	·	·	·	·	·
COC(=O)c1ccc(C(=O)O)nc1	13	13%	-7%	?	20µM*	61%	11%	3%	12%	-3%
COc1ccc(C(=O)O)nc1C	4	?	17%	-5%	4µM*	8%[38.3 µM]	-6%	-4%	-5%	2%
O=C(Nc1nccs1)c1cc(Cl)nc2ccccc12	50	38%	9%	21%	0%	·	·	·	·	·
O=S(=O)(Nc1cc(Cl)cc(Cl)c1)N1CCOCC1	-23	4%	2%	3%	-1%	·	·	·	·	·
Cc1ccc(OCC(=O)Nc2cccc(OCc3cc(=O)n4cccc(C)c4n3)c2)cc1C	8	·	-5%	·	·	·	·	·	·	·
O=C(c1cccc(F)c1)N1CCN(Cc2cccc(Br)c2)CC1	-2	?	0%	?	14µM*	5%	1%	9%	7%	8%
CN(Cc1ccccc1C(F)(F)F)C(=O)C1CCC(=O)N(CC2CCCCC2)C1 (centres undefined)	-13	·	·	·	·	·	·	·	·	·
O=c1cc(O)c2sc(Nc3ccc(F)c(Cl)c3)nc2[nH]1	-101*	?	-1%	3.7µM*	2µM*	0%[10.4 µM]	4%	?	?	?
COc1ccc(N2C(=O)CC(NNc3ncc(Cl)cc3Cl)C2=O)cc1 (centres undefined)	-25	-5%	-10%	-1%	16µM*	-1%[10.4 µM]	-13%	12%	5%	8%
CCCc1c(-c2ccc(Cl)cc2)ncn1Cc1ccccc1OC	-3	·	·	·	·	·	·	·	·	·
COc1cccc(CN2CCNCC2)c1	-27	14%	-8%	-20%	3.5µM*	?	-2%	8%	3%	7%
Cc1nnc(SCC2=C(C(=O)O)N3C(=O)C(NC(=O)C(C)n4nc(C(F)(F)F)cc4C)C3SC2)s1 (centres undefined)	-29	-6%	7.1µM*	-1%	6.3µM*	-11%	-6%	2%	2%	14%
S=c1nc[nH]c2c1ncn2C1CCCO1 (centres undefined)	16	-6%	3%	6%	2.5µM*	17%[38.3 µM]	32µM*	-4%	-5%	-5%
O=C1C2C3C=CC(C4CC34)C2C(=O)N1c1cccc2ccccc12 (centres undefined)	114	19%	-15%	?	-4%	·	·	·	·	·
COc1ccc(N)cc1-n1c(C)ccc1C	-65*	?	16µM*	35%	?	12%[38.3 µM]	3%	?	?	8.9µM*
Cc1ccc(C(=O)NCC(=O)Nc2ccncc2)cc1	-4	66%	2%	42%	·	·	·	·	·	·
SMILES	HCMV inh	Pf growth 48h	Sm TGR block	Pf growth 96h	Giardia FBPA inh-1	Giardia growth	Mammal cell tox	Giardia FBPA inh-2	Rabbit FBPA inh	GAPDH counter
Cc1ccc(CN(C(=O)COc2cccc([N+](=O)[O-])c2)c2ccccn2)cc1	-6	·	-1%	·	·	·	·	·	·	·
CN1CCO/C1=C(\C(Cl)=C(Cl)Cl)[N+](=O)[O-]	16	-22%	32µM*	4%	18µM*	-29%	-9%	-3%	5%	4%
COc1ccc(CN2CCN(Cc3c[nH]c4ccccc34)CC2)cc1	101	?	-18%	16%	?	-9%[38.3 µM]	2%	-4%	-5%	-12%
CC1(C(=O)Nc2cccc(Oc3ccccc3)c2)CCN1Cc1ccccc1OC(F)F (centres undefined)	-1	·	·	·	·	·	·	·	·	·
O=C(COC(=O)CNC(=O)c1ccco1)Nc1ccc(Cl)cn1	14	·	0%	-5%	-2%	·	·	·	·	·
CC(C)CN(C(=O)COC(=O)c1ccc([N+](=O)[O-])s1)c1c(N)n(Cc2ccccc2)c(=O)[nH]c1=O	3	0%	?	-9%	·	·	·	·	·	·
C/C(=N\NC(N)=S)c1ccccc1	-29	-28%	6%	?	16µM*	27%	7%	6%	5%	7%
CC(=O)Nc1ccc(S(=O)(=O)Oc2ccc(C(=S)N3CCCCC3)cc2)cc1	?	-5%	-4%	-24%	16%	·	·	·	·	·
CCOC(=O)/C(C#N)=N/Nc1c(C)n(C)n(-c2ccccc2)c1=O	3	-25%	-7%	?	16µM*	-5%[10.4 µM]	-1%	0%	-4%	-3%

Assay outcomes from PubChem.
